Measurements: paper PMC7862700, “An all-to-all approach to the identification of sequence-specific readers for epigenetic DNA modifications on cytosine”

Key:
Assay in all cases: DAPPL (digital affinity profiling via proximity ligation, sequencing); 10 mM Tris-HCl pH 7.5, 50 mM NaCl, 1 mM DTT, 4% glycerol, room temperature, 30 min; GST-TFs on glutathione beads, 16-mer random dsDNA library, 0.1% formaldehyde crosslink after washing; high values mean tight binding
FEV = molecular target: T1, FEV (Homo sapiens, UniProt Q99581 1-238); conditions: protein: recombinant; tags: N-terminal GST; dsDNA, one strand shown
T1 sequence: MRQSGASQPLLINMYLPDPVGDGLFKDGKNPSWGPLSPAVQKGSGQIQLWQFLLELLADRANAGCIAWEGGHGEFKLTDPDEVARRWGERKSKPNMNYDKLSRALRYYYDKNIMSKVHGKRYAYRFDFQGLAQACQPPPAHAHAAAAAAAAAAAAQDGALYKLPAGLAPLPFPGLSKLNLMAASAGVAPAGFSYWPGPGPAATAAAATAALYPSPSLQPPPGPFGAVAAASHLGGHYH
How it was run: (§1)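 GST fusions of human transcription factors were expressed in yeast and captured with glutathione beads. Once given DNA barcodes and pooled alongside a tag-only sample, they were incubated for 30 min at room temperature with 200 nmole of a random double-stranded 16-mer DNA library in Tris/NaCl/DTT/glycerol buffer, then washed, crosslinked (0.1% formaldehyde), proximity-ligated, PCR-amplified and sequenced on an Illumina NextSeq500. The binding signal of each hexamer is its read frequency for a factor divided by its frequency for the tag-only sample.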

ETV5 = ETV5 (Homo sapiens, UniProt P41161 1-510); conditions: protein: recombinant; tags: N-terminal GST; dsDNA, one strand shown
Sequence of ETV5 (P41161 whole entry): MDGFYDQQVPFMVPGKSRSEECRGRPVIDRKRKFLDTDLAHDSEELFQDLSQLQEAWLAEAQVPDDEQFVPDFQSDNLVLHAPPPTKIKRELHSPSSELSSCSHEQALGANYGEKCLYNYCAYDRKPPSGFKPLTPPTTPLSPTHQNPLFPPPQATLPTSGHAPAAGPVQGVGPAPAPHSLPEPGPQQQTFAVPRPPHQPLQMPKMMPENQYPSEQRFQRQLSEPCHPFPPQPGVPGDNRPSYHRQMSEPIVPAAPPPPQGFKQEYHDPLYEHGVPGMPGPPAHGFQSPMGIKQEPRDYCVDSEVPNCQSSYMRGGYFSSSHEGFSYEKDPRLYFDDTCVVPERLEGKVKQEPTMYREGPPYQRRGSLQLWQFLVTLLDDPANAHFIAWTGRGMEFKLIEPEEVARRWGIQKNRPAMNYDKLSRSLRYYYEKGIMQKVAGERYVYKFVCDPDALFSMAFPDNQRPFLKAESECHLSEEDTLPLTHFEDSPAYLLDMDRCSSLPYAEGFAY
How it was run: as §1

HSF1 = HSF1 (Homo sapiens, UniProt Q00613 1-529); conditions: protein: recombinant; tags: N-terminal GST; chain copies: 3; dsDNA, one strand shown
Sequence of HSF1 (Q00613 whole entry): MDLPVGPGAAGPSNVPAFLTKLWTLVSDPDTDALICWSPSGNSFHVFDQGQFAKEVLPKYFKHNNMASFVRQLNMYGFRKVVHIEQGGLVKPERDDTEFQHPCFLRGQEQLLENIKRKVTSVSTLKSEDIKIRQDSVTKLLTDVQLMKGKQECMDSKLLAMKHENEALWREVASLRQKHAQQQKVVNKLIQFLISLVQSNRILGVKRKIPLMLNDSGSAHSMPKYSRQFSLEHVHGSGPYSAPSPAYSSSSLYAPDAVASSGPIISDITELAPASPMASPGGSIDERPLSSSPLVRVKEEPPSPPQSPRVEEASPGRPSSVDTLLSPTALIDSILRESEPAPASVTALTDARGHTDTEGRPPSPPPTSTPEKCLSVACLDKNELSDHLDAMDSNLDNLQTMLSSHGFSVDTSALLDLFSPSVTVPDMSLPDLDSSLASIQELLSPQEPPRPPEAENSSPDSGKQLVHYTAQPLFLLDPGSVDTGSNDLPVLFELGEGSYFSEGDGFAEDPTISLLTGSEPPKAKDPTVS
How it was run: as §1

SPIC = molecular target: T2, SPIC (Homo sapiens, UniProt Q8N5J4 1-248); conditions: protein: recombinant; tags: N-terminal GST; dsDNA, one strand shown
T2 sequence: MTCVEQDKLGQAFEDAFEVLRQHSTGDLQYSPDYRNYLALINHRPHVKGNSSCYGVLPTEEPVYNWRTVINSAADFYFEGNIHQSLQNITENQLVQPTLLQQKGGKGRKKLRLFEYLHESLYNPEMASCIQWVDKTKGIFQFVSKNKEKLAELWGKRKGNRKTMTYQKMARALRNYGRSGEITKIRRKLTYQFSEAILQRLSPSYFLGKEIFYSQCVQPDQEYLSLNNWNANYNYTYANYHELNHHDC
How it was run: as §1

ELF4 = ELF4 (Homo sapiens, UniProt Q99607 1-663); conditions: protein: recombinant; tags: N-terminal GST; dsDNA, one strand shown
Sequence of ELF4 (Q99607 whole entry): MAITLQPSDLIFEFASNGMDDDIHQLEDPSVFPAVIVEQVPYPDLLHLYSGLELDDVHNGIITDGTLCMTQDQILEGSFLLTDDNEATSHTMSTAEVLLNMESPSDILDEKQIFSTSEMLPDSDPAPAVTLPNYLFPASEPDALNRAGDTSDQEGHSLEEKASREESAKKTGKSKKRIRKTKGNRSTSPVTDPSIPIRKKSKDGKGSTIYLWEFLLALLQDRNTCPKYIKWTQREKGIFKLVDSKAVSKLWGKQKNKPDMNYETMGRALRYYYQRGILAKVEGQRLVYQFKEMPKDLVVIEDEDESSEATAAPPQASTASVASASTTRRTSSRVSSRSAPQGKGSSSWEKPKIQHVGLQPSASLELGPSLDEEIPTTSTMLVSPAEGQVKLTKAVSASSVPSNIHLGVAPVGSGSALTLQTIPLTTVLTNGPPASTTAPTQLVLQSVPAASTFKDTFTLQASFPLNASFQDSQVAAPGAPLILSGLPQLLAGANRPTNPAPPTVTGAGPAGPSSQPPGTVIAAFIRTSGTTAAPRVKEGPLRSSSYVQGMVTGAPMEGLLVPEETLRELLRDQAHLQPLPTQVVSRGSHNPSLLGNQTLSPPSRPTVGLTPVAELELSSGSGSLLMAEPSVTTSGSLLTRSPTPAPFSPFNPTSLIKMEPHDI
How it was run: as §1

ELK4 = molecular target: T3, ELK4 (Homo sapiens, UniProt P28324-2 1-405); conditions: protein: recombinant; tags: N-terminal GST; dsDNA, one strand shown
T3 sequence: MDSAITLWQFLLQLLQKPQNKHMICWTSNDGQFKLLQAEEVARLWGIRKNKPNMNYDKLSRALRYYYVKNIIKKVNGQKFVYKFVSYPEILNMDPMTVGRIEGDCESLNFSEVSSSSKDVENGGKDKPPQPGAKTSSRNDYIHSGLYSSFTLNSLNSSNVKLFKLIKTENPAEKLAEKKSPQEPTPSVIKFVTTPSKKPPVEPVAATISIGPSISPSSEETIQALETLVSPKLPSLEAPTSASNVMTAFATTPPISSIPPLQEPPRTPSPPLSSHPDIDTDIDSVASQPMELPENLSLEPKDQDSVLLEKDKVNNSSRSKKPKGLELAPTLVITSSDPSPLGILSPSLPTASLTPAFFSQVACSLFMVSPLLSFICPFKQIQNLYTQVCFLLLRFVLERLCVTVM
How it was run: as §1

ETV2 = molecular target: T4, ETV2 (Homo sapiens, UniProt O00321 1-342); conditions: protein: recombinant; tags: N-terminal GST; dsDNA, one strand shown
T4 sequence: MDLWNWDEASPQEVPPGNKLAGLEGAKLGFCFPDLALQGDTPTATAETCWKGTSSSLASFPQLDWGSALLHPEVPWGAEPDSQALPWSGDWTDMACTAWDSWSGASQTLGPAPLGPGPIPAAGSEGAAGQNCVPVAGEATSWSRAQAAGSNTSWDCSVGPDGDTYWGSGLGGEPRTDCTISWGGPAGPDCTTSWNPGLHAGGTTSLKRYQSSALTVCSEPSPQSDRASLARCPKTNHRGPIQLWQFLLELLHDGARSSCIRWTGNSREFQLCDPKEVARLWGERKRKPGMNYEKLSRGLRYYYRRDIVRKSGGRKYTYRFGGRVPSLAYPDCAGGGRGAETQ
How it was run: as §1

ELF3 = molecular target: T5, ELF3 (Homo sapiens, UniProt P78545 1-371); conditions: protein: recombinant; tags: N-terminal GST; dsDNA, one strand shown
T5 sequence: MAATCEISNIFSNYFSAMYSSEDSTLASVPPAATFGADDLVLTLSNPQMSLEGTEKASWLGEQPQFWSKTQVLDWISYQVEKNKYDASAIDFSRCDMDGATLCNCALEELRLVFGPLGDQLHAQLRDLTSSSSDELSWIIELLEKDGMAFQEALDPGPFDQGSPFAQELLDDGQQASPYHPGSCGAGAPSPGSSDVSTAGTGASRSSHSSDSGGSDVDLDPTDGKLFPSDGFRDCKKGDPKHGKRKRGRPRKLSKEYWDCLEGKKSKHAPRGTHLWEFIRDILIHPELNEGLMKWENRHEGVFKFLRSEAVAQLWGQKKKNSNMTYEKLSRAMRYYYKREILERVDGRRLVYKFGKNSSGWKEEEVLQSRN
How it was run: as §1

CRX = CRX (Homo sapiens, UniProt O43186 1-299); conditions: protein: recombinant; tags: N-terminal GST; dsDNA, one strand shown
Sequence of CRX (O43186 whole entry): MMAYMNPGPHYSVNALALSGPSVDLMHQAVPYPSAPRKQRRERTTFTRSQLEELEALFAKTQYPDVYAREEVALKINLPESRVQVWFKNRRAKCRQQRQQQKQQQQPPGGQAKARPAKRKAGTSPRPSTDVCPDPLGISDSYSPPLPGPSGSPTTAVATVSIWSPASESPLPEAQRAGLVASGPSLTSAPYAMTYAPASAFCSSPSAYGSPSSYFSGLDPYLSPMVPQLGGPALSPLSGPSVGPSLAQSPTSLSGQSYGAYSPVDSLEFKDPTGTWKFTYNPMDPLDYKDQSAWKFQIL
How it was run: as §1

ETV1 = ETV1 (Homo sapiens, UniProt P50549 1-477); conditions: protein: recombinant; tags: N-terminal GST; dsDNA, one strand shown
Sequence of ETV1 (P50549 whole entry): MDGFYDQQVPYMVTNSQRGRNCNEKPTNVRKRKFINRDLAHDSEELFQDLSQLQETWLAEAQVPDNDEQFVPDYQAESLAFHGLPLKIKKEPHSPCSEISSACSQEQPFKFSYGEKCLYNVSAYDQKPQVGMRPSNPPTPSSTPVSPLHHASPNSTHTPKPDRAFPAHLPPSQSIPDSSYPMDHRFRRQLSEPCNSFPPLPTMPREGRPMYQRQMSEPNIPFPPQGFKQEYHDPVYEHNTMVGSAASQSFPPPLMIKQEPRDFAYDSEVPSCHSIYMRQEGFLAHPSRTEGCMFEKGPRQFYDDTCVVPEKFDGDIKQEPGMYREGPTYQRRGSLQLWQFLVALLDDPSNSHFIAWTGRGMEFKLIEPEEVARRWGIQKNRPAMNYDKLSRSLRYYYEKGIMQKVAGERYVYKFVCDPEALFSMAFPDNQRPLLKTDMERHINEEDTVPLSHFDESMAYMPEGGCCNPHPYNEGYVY
How it was run: as §1

ERF = molecular target: T6, ERF (Homo sapiens, UniProt P50548 1-548); conditions: protein: recombinant; tags: N-terminal GST; dsDNA, one strand shown
T6 sequence: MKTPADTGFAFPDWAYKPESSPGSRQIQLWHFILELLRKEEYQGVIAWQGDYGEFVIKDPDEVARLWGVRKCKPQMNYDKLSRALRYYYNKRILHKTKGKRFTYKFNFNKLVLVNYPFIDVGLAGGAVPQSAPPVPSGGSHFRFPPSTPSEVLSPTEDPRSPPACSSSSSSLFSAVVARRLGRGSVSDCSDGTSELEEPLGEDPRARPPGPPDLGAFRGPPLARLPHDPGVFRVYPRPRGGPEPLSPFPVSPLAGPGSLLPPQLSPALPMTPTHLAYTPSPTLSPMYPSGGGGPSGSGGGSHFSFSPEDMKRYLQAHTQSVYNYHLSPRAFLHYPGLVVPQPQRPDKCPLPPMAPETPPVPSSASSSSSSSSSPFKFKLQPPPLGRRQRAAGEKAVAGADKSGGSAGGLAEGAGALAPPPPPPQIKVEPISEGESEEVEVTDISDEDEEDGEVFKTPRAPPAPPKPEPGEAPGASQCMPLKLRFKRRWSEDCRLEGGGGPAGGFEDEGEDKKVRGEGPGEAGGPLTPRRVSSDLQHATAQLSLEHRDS
How it was run: as §1

ETV3L = molecular target: T7, ETV3L (Homo sapiens, UniProt Q6ZN32 1-361); conditions: protein: recombinant; tags: N-terminal GST; dsDNA, one strand shown
T7 sequence: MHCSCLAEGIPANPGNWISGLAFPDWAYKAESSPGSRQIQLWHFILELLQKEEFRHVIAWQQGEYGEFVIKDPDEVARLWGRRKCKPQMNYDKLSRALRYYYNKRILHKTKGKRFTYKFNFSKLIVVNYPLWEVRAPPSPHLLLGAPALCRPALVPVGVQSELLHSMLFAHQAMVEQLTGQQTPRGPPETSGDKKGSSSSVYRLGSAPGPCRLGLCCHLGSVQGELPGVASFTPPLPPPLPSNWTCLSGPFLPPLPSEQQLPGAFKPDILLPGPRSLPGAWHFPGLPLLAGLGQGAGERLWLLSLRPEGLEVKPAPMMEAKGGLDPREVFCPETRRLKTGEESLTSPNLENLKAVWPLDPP
How it was run: as §1

ETS2 = molecular target: T8, ETS2 (Homo sapiens, UniProt P15036 1-469); conditions: protein: recombinant; tags: N-terminal GST; dsDNA, one strand shown
T8 sequence: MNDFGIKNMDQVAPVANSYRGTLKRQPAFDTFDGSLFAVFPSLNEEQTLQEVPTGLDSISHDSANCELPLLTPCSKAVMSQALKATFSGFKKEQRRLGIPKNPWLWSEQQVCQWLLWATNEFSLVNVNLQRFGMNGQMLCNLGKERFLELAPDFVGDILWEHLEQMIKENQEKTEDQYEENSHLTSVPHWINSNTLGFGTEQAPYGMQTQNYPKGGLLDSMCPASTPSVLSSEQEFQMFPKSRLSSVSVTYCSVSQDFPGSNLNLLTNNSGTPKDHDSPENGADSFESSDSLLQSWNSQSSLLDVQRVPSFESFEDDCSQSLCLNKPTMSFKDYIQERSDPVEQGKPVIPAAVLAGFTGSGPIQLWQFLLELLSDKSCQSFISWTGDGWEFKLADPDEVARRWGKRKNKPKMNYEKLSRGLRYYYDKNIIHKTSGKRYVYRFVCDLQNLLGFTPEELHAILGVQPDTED
How it was run: as §1

SPDEF = molecular target: T9, SPDEF (Homo sapiens, UniProt O95238 1-335); conditions: protein: recombinant; tags: N-terminal GST; dsDNA, one strand shown
T9 sequence: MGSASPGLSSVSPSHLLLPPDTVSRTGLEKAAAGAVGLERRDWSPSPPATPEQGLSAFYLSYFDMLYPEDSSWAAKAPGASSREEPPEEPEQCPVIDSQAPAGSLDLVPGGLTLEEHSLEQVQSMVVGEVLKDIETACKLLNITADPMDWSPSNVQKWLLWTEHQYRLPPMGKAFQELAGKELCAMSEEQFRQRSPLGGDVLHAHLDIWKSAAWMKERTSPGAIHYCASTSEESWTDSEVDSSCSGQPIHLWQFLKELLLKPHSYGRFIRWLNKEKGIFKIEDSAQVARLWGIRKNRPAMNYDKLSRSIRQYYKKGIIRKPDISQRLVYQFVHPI
How it was run: as §1

ETV7 = molecular target: T10, ETV7 (Homo sapiens, UniProt Q9Y603 1-341); conditions: protein: recombinant; tags: N-terminal GST; dsDNA, one strand shown
T10 sequence: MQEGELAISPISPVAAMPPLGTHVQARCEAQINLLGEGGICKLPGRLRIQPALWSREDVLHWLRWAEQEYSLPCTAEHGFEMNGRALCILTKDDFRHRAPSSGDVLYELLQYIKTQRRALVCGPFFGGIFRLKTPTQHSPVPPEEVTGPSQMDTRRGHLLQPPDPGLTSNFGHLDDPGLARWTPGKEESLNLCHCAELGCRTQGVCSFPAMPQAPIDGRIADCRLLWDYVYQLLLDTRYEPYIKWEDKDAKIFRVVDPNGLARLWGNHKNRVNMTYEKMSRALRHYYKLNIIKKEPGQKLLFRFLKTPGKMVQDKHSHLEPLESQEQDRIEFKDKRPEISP
How it was run: as §1

ELF5 = molecular target: T11, ELF5 (Homo sapiens, UniProt Q9UKW6-2 1-255); conditions: protein: recombinant; tags: N-terminal GST; dsDNA, one strand shown
T11 sequence: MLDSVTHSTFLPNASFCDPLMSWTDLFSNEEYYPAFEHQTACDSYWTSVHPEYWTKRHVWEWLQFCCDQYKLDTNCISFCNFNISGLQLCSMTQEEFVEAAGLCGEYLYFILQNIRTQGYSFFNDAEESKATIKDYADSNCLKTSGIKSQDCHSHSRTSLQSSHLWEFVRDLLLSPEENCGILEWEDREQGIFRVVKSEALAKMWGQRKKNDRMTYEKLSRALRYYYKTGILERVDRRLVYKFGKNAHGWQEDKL
How it was run: as §1

ETV3 = molecular target: T12, ETV3 (Homo sapiens, UniProt P41162-2 1-143); conditions: protein: recombinant; tags: N-terminal GST; dsDNA, one strand shown
T12 sequence: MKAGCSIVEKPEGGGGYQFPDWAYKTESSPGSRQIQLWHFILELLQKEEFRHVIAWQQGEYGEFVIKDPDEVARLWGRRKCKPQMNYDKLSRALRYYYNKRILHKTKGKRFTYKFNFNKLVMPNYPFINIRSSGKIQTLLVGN
How it was run: as §1

ETV6 = ETV6 (Homo sapiens, UniProt P41212 1-452); conditions: protein: recombinant; tags: N-terminal GST; dsDNA, one strand shown
Sequence of ETV6 (P41212 whole entry): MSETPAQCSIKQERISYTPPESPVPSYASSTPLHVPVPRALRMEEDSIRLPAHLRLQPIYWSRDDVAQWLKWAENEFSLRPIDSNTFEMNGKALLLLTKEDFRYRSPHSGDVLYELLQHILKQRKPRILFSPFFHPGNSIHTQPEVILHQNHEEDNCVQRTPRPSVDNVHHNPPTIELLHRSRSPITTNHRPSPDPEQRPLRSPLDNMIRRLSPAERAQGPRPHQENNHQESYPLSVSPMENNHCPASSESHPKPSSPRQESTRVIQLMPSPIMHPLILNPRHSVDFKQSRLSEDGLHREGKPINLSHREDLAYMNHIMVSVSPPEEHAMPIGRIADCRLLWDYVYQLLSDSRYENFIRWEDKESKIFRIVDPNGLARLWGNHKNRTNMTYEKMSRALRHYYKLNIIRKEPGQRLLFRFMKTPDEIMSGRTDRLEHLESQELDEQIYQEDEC
How it was run: as §1

CTCTAG
binding signal (FEV): 1.25 fold enrichment (6-mer frequency, TF over GST control)
binding signal (ETV5): 1.3 fold enrichment (6-mer frequency, TF over GST control)
binding signal (HSF1): 2.39 fold enrichment (6-mer frequency, TF over GST control)
binding signal (SPIC): 1.37 fold enrichment (6-mer frequency, TF over GST control)
binding signal (ELF4): 1.32 fold enrichment (6-mer frequency, TF over GST control)
binding signal (ELK4): 1.31 fold enrichment (6-mer frequency, TF over GST control)
binding signal (ETV2): 1.12 fold enrichment (6-mer frequency, TF over GST control)
binding signal (ELF3): 1.1 fold enrichment (6-mer frequency, TF over GST control)
binding signal (CRX): 1.46 fold enrichment (6-mer frequency, TF over GST control)
binding signal (ETV1): 1.16 fold enrichment (6-mer frequency, TF over GST control)
binding signal (ERF): 1.31 fold enrichment (6-mer frequency, TF over GST control)
binding signal (ETV3L): 1.28 fold enrichment (6-mer frequency, TF over GST control)
binding signal (ETS2): 1.26 fold enrichment (6-mer frequency, TF over GST control)
binding signal (SPDEF): 1.24 fold enrichment (6-mer frequency, TF over GST control)
binding signal (ETV7): 1.27 fold enrichment (6-mer frequency, TF over GST control)
binding signal (ELF5): 1.22 fold enrichment (6-mer frequency, TF over GST control)
binding signal (ETV3): 1.4 fold enrichment (6-mer frequency, TF over GST control)
binding signal (ETV6): 1.34 fold enrichment (6-mer frequency, TF over GST control)
